# Data as given in PubChem BioAssay (NCATS).
# Records with an inconclusive call do not appear. A call without a number means that no potency is given here. Activity calls are given as the source filed them. The call rests on the fitted dose curve; in most records, active means well fitted curve in the direction sought with a large enough effect; inconclusive means small, poorly fitted or top-dose-only effect, or another doubt; inactive means no such curve, though single readings can be large; an effect the other way counts as inactive or inconclusive.
# What was measured:
# [1] = target: Aldehyde dehydrogenase, mitochondrial (Homo sapiens) (UniProt P05091); assay: qHTS for Inhibitors of the Aldehyde Dehydrogenase Family (ALDH2) Primary screen (AID 2061308); conditions: ALDH2 enzyme inhibition qHTS, 1536-well; series mostly up to 56 µM; further: nearly all actives have a fitted effect of over 55% in size
# [2] = target: Retinaldehyde dehydrogenase 3 (Homo sapiens) (UniProt P47895); assay: qHTS for Inhibitors of the Aldehyde Dehydrogenase Family (ALDH1A3) Primary screen (AID 2061315); conditions: ALDH inhibition qHTS; series mostly up to 56 µM
Structure (SMILES),Potency [1],Potency [2]
Cc1ccc(NC(=O)CN2C(=O)N/C(=C\c3cccn3-c3ccc([S+](N)(=O)[O-])cc3)C2=O)cc1,inactive,inactive
O=C(Nc1cncc(-c2cccnc2)c1)c1cccs1,inactive,inactive
O=C(COC(=O)CNC(=O)c1ccccc1)Nc1ccccc1Cl,inactive,inactive
Cc1ccc(S(=O)(=O)Nc2ccccc2C(=O)Nc2nc(-c3ccccc3)co2)cc1,inactive,inactive
COc1ccc(CCC(=O)c2c(O)cc(O)cc2O[C@@H]2O[C@H](CO)[C@@H](O)[C@H](O)[C@H]2O)cc1,inactive,inactive
CCCn1c(C)nc2c(NCCN(C(C)C)C(C)C)nc(C)nc21,inactive,inactive
NC(=O)Nc1cc(-c2ccc(CN3CCOCC3)c(F)c2)sc1C(=O)N[C@H]1CCCNC1,inactive,inactive
N=c1c2c(ccn1CCCc1ccccc1)Oc1ccc3ccccc3c1C2c1ccccc1 (stereo not given),inactive,inactive
COc1cc(F)c(S(=O)(=O)N2CCCN(S(=O)(=O)c3cccc(N)c3)CC2)c(F)c1,inactive,inactive
CC(C)(C)OC(=O)NCCOCCOCCOc1ccc(-c2no[n+]([O-])c2C#N)cc1,inactive,inactive
Cc1ccc(-c2cc(C(=O)Nc3ccc(S(=O)(=O)Nc4ccc(C#N)cc4)cc3)c3ccccc3n2)cc1C,inactive,inactive
Cc1cc(C)nc(NC(=S)N2CCN(c3ncc(C(F)(F)F)cc3Cl)CC2)c1,inactive,inactive
O=c1[nH]c(CCl)nc2sc3c(c12)CCCC3,inactive,inactive
CCC(C)N(C)C(=O)Cn1nc(-c2ccc(C)cc2)ccc1=O (stereo not given),inactive,inactive
COc1cc(Cl)c(C)cc1NC(=O)C(OC(=O)CNC(=O)c1ccccc1)c1ccccc1 (stereo not given),inactive,inactive
c1ccc2c(Nc3nnc(-c4ccncc4)s3)cccc2c1,inactive,inactive
Cc1ccc(S(=O)(=O)Nc2cnccc2C(=O)Nc2ccc3ccccc3c2)cc1,inactive,inactive
O=C(Nc1nc(-c2ccccc2)cs1)c1ccccc1-n1cnnn1,inactive,inactive
Cc1cc(-c2ccccc2)n2ncc(C(=O)Nc3ccc(Cl)c(Cl)c3)c2n1,inactive,inactive
O=C(Nc1ccc2sccc2c1)Nc1nnc(-c2cccnc2)s1,inactive,inactive
COc1cc(O)c(C(CC(=O)N2CCCC(C)(C)C2)c2ccc3c(c2)OCO3)c(OC)c1 (stereo not given),inactive,inactive
Cn1c2cc(CO)sc2c2cnn(Cc3ccccc3F)c(=O)c21,inactive,inactive
CCC(=O)NC(c1cccs1)c1ccc2cccnc2c1O (stereo not given),inactive,inactive
COc1cc(-c2ccc3ncnc(NCCc4cnc[nH]4)c3c2)cc(OC)c1OC,inactive,inactive

Structure (SMILES),Potency [1],Potency [2]
CC1(C)C=Cc2c(ccc3c2N=C2C(C)(C)[C@@H]4C[C@]56CCCN5C(=O)[C@@]4(C[C@]23O)NC6=O)O1,inactive,inactive
Cc1ccc(NS(=O)(=O)c2cc3c(cc2N(C)CCN(C)C)NC(=O)CC3)cc1C,inactive,inactive
Oc1cccc2cc(-c3ccncc3)cnc12,inactive,inactive
CC(=O)Nc1ccc(S(=O)(=O)Nc2cccc3cccnc23)cc1,inactive,inactive
Nc1cccc(-c2ccc(NC(=O)c3cccs3)cn2)c1,inactive,inactive
C=C1C(=O)O[C@@H]2C[C@H](C)[C@@H]3CC(=O)[C@H](O)[C@@]3(C)C[C@H]12,inactive,inactive
O=C(OCC#CCSc1nnc(-c2cccc3ccccc23)o1)c1cc2ccccc2o1,inactive,inactive
C[C@H](C/C=C/C(C)(C)O)[C@H]1CC[C@@]2(C)[C@@H]3[C@@H](O[C@@H]4O[C@H](CO)[C@@H](O)[C@H](O)[C@H]4O)C=C4C(CC[C@H](O)C4(C)C)[C@]3(C=O)CC[C@]12C (stereo not given in full),inactive,inactive
O=P(c1ccccc1)(c1ccccc1)c1cnc2ccccn12,inactive,inactive
O=C(Nc1nc(-c2ccccc2)cs1)c1cccc(NS(=O)(=O)c2nccs2)c1,inactive,inactive
Oc1ccc(-c2nn[nH]n2)c2cccnc12,inactive,inactive
CSc1ccc(-c2cncc(NC(=O)c3cccs3)c2)cc1,inactive,inactive
Fc1ccccc1-c1nc(-c2ccc(-c3nn[nH]n3)cc2)no1,inactive,inactive
CC(=O)O[C@@H]1CC2C(C)(C)C(=O)C=C[C@]2(C)C2CC[C@@]3(C)[C@H](c4ccoc4)OC(=O)[C@H]4O[C@]43[C@@]21C (stereo not given in full),inactive,inactive
Cc1cccc(CNc2nc(-c3ccccc3C(F)(F)F)nc3ccccc23)c1,inactive,inactive
CCc1ccc(S(=O)(=O)Nc2cnccc2C(=O)Nc2nc(-c3ccccc3)cs2)cc1,inactive,inactive
Cc1cc2c(s1)c1c(C)nn(Cc3ccc(F)cc3)c(=O)c1n2C,inactive,inactive
CCCn1c(-c2ccc(F)cc2)nc2c(NCCCCN(CC)CC)nc(C)nc21,inactive,inactive
O=C(O)c1ccc2c(c1)C(=O)N([C@H](Cc1c3ccccc3cc3ccccc13)C(=O)O)C2=O,inactive,inactive
O=C1CCCC2=C1C(c1[nH]ncc1Cl)NC(=NCc1nccs1)N2 (stereo not given),inactive,inactive
Brc1ccccc1-c1nc(NCc2ccc(-c3cccnc3)cc2)c2ccccc2n1,inactive,inactive
O=C(Nc1nnc(-c2ccco2)o1)c1ccncc1,inactive,inactive
Cc1cc(C)n2ncc(C(=O)Nc3ccc4c(c3)OCCO4)c2n1,inactive,inactive
COc1ccccc1C1=Nn2c(nnc2-c2cccc(OC)c2OC)SC1,inactive,inactive

Structure (SMILES),Potency [1],Potency [2]
O=C(Nc1ccc(-c2nc3ccccc3[nH]2)cc1)c1ccc2n[nH]nc2c1,inactive,inactive
Cc1cc2c(s1)c1cnn(Cc3cccc(F)c3)c(=O)c1n2C,inactive,inactive
CCn1cnc2c(NCCc3cccnc3)nc(C#N)nc21,inactive,inactive
O=C(Nc1ccc(S(=O)(=O)Nc2nccs2)cc1)c1ccc2ccccc2c1,inactive,inactive
CCCCCCCCn1cc(CN(CC)CC)c2cc(-c3cnc(N)nc3)ccc21,inactive,inactive
COC(=O)c1ccc(O)c2ncc(-c3ccc(C(=O)NCCCN(C)C)cc3)cc12,inactive,inactive
CC(C)c1ccccc1-c1nc2c(c(NCc3ccc(-c4cccnc4)cc3)n1)CNC2,inactive,inactive
COc1ccc(-c2nnc(NC(=O)Nc3ccc4ccccc4c3)s2)cc1OC,inactive,inactive
CCC[C@@H]1C[C@@H](C(=O)N[C@H](C(C)Cl)[C@H]2O[C@H](SC)[C@H](O)[C@@H](O)[C@H]2O)N(C)C1 (stereo not given in full),inactive,inactive
Clc1cccc(-c2nc(-c3ccc(-c4nn[nH]n4)cc3)no2)c1,inactive,inactive
O=C(CN1C(=O)N/C(=C\c2cccn2-c2cccc(C(=O)O)c2)C1=O)Nc1ccccc1F,inactive,inactive
COc1ccc(NC(=O)c2[nH]c(C)c(C(C)=O)c2C)cc1S(=O)(=O)Nc1cccc(C#N)c1,inactive,inactive
C=C1[C@H]2CC[C@H](C(=O)O)[C@@]23CC[C@H](C3)C1(C)C,inactive,inactive
O=C(O)c1ccc2c(c1)C(=O)N([C@H](Cc1cccc3ccccc13)C(=O)O)C2=O,inactive,inactive
Cc1cc2c(s1)c1cnn(Cc3cc(C(F)(F)F)cc(Cl)c3F)c(=O)c1n2C,inactive,inactive
O=C(CNC(=O)c1ccccc1)OC(CCc1ccccc1)C(=O)Nc1cc(C(F)(F)F)ccc1Cl (stereo not given),inactive,inactive
COc1ccccc1-c1csc(N2CCC(C(N)=O)CC2)n1,inactive,inactive
COc1cccc(NC(=S)N2CCN(c3cccc(C(F)(F)F)n3)CC2)n1,inactive,inactive
O=C(O)c1cccc(-c2cccc(-c3nn4c(=O)cc(N5CCNCC5)nc4s3)c2)c1,inactive,inactive
CCCn1c(C)nc2c(NCCN3CCCC3)nc(C)nc21,inactive,inactive
CN(C)c1cnc2c(O)cccc2c1,inactive,inactive
Cc1ccc(C(=O)Nc2ccc(N3CCOCC3)cc2)cc1,inactive,inactive
